Composite z-score and z-score data for 5 compounds are collected here from PubChem BioAssay.

Assay [1] relates to Plasmodium falciparum Sir2 (PF13_0152, Sir2A). Nature of the assay: Plasmodium falciparum Sir2A binding compounds – biochemical, small-molecule microarray, 635 nm fluorescence, primary screen (AID 1098).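 Further: score merges spot fluorescence intensity with its signal-to-noise ratio.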 To be noted: fluorescence 635 nm, higher = more signal.
Assay [2] can be described thus: probe aDKK1 binding to arrayed compounds – biochemical, biotinylated probe, 635/667 nm fluorescence, primary screen (AID 1099).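 Further: score merges 667nm spot fluorescence with signal to noise across triplicate slides.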 To be noted: small-molecule microarray, higher = more signal.
The nature of assay [3]: probe aCHRDL2 binding to arrayed compounds – biochemical, biotinylated probe, 635/667 nm fluorescence, primary screen (AID 1100). To be noted: small-molecule microarray, higher = more signal.
Assay [4] in a line: change in splice reporter luminescence, either direction, cell-based, HEK293, spliceosome inhibition project, primary screen (AID 1101).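 Further: HEK293 cells carrying a splicing-competent luciferase reporter gene; test concentration not given here.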 As to conditions: HEK293 splicing luciferase reporter, 24 h, higher = more signal, called active from +8 up or from −8 down.
The target of assay [5] is Fibroblast growth factor 10 (Homo sapiens) (UniProt O15520). Description: compounds binding fibroblast growth factor 10 – biochemical, small-molecule microarray, 635 nm fluorescence, primary screen (AID 1102). To be noted: FGF10 binding, fluorescence 635 nm, higher = more signal.
Assay [6] has as its system glycogen synthase kinase-3 (GSK3A per assay name; protocol says GSK3B). Description: compounds binding glycogen synthase kinase-3 – biochemical, small-molecule microarray, 635 nm fluorescence, GSK3A, primary screen (AID 1103). Further: the record names both GSK3A and GSK3B. As to conditions: fluorescence 635 nm, higher = more signal.
For assay [7], the target named is Epidermal growth factor receptor (Homo sapiens) (UniProt P00533). Nature of the assay: compounds binding epidermal growth factor receptor – biochemical, small-molecule microarray, 635 nm fluorescence, primary screen (AID 1104).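 Further: score merges 667 nm emission intensity with spot signal to noise over triplicate slides.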 To be noted: EGFR binding, higher = more signal.
Assay [8] concerns the target Follistatin-related protein 3 (Homo sapiens) (UniProt O95633). Nature of the assay: compounds binding follistatin-related protein 3 – biochemical, small-molecule microarray, 635 nm fluorescence, primary screen (AID 1105).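 Further: score merges emission near 667 nm and signal to noise per printed spot across three slides.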 To be noted: FSTL3 binding, higher = more signal.
Assay [9] has as its target Dickkopf-related protein 1 (Homo sapiens) (UniProt O94907). Nature of the assay: small molecules binding DKK1 protein – biochemical, small-molecule microarray, 635 nm fluorescence scan, primary screen (AID 1106).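 Further: score merges emission near 667 nm with signal to noise over three replicate slides.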 To be noted: higher = more signal.
Assay [10] deals with Inhibin beta A chain (activin A). Nature of the assay: small molecules binding activin A – biochemical, small-molecule microarray, 635 nm fluorescence scan, primary screen (AID 1107).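 Further: mouse activin A protein probed at 4.33 µg/mL on printed slides; score merges bound-protein fluorescence near 667 nm with spot signal-to-noise.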 As to conditions: INHBA, higher = more signal.
The subject of assay [11] is Human papillomavirus type 1a protein E7 (residues 44-93). Nature of the assay: small molecules binding HPV E7 44-93 – biochemical, small-molecule microarray, residues 44-93, 635 nm fluorescence, primary screen (AID 1108).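 Further: E7 fragment applied at 1 µg/mL in TBST for 1 h at 4 C; score combines spot fluorescence with its signal to noise ratio.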 As to conditions: fluorescence 635 nm, higher = more signal.
Assay [12] can be described thus: hepatitis C replication reporter changes, two-sided – Huh7 cells, luciferase reporter, HCV replication inhibitor project, primary screen (AID 1109).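 Further: huh7 hepatoma cells harbouring a luciferase neomycin HCV replicon reporter; luciferase luminescence as measure of HCV replicon replication; test concentration not given here.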 To be noted: Huh7 HCV replicon luciferase reporter, 48 h; higher = more signal. In general terms: A reporter such as luciferase makes a cellular process visible.
The target of assay [13] is Left-right determination factor 2 (Homo sapiens) (UniProt O00292). Nature of the assay: small molecules binding LEFTY2 protein – biochemical, small-molecule microarray, 635 nm fluorescence scan, primary screen (AID 1110). To be noted: higher = more signal.
Assay [14] has as its target Calmodulin-1 (Homo sapiens) (UniProt P0DP23). Nature of the assay: small molecules binding calmodulin-1 with EGTA – biochemical, small-molecule microarray, Cy5-labelled CALM1, profiling panel (AID 1111).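 Further: labelled calmodulin applied in Tris saline Tween buffer holding calcium plus EGTA and DTT.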 As to conditions: Cy5-CALM1 binding fluorescence, higher = more signal.
The target is the same in assay [15]. Nature of the assay: small molecules binding Ca-loaded calmodulin-1 – biochemical, small-molecule microarray, Cy5-labelled CALM1, plus calcium, artefact control for SMM control-protein annotation, profiling panel (AID 1112).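 Further: score merges spot fluorescence with signal to noise from triplicate slides.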 As to conditions: Cy5-CALM1 binding fluorescence, higher = more signal.
A short description of assay [16]: probe aWnt5a binding to arrayed compounds – biochemical, biotinylated probe, 635/667 nm fluorescence, primary screen (AID 1113).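 Further: score merges 667 nm fluorescence intensity with signal-to-noise per printed feature.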 To be noted: small-molecule microarray, higher = more signal.
Assay [17] is described as follows: probe aShh binding to arrayed compounds – biochemical, biotinylated probe, 635/667 nm fluorescence, primary screen (AID 1114).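 Further: probe is biotin-labelled aShh protein from a stem cell growth factor screen; measures binding of labelled protein to compounds printed on the slide; score merges feature fluorescence at 667 nm with signal-to-noise.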 To be noted: small-molecule microarray, higher = more signal.
The nature of assay [18]: probe aNog binding to arrayed compounds – biochemical, biotinylated probe, 635/667 nm fluorescence, primary screen (AID 1115).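 Further: probe is biotinylated aNog protein used at 0.15 µg/mL for 1 h at 4 C; z-score combines 667 nm fluorescence of each spot with its signal to noise.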 As to conditions: small-molecule microarray, higher = more signal.
Assay [19] addresses Torsin-1A-interacting protein 1 (Homo sapiens) (UniProt Q5JTV8). Description: compound microarray binding of lysate hLAP1 – cell lysate, small-molecule microarray, COS7 lysate, 635/667 nm fluorescence, primary screen (AID 1116). As to conditions: 635 nm fluorescence, higher = more signal.
Assay [20] deals with Alpha-bungarotoxin (Bungarus multicinctus) (UniProt P60615). Description: compounds binding labelled alpha-BTX control protein – biochemical, small-molecule microarray, Alexa647 label, 635/667 nm fluorescence, artefact control for SMM control protein annotation, profiling panel (AID 1117). To be noted: alpha-BTX-A647 binding fluorescence, higher = more signal.

The source made the active and inactive calls.

Chain of Alpha-bungarotoxin (Bungarus multicinctus) (P60615 whole entry, looked up): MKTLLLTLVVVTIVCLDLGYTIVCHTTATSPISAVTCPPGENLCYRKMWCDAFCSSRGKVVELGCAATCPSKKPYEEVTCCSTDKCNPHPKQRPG
Chain of Fibroblast growth factor 10 (Homo sapiens) (O15520 whole entry, looked up): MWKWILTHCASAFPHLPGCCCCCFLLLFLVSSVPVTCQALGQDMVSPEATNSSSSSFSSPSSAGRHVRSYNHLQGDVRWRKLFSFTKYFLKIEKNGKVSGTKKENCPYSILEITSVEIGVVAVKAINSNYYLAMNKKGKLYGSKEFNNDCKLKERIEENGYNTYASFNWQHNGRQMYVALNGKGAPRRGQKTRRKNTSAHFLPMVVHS
Chain of Dickkopf-related protein 1 (Homo sapiens) (O94907 whole entry, looked up): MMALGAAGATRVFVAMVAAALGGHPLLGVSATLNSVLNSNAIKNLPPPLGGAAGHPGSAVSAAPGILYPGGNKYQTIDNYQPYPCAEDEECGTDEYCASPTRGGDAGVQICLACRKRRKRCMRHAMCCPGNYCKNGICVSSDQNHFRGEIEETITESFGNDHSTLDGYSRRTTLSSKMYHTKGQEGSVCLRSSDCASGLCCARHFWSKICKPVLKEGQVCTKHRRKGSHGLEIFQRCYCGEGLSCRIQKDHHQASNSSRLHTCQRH
Chain of Left-right determination factor 2 (Homo sapiens) (O00292 whole entry, looked up): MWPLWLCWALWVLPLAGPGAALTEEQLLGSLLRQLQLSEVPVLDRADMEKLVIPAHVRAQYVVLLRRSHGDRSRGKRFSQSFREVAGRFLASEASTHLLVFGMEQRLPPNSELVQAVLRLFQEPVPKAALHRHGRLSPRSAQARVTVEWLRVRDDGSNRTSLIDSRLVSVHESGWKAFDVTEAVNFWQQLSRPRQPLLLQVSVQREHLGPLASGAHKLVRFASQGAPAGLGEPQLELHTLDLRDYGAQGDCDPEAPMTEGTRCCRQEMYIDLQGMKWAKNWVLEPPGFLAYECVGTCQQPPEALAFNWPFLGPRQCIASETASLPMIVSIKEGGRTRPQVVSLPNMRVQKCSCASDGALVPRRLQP
Chain of Torsin-1A-interacting protein 1 (Homo sapiens) (Q5JTV8 whole entry, looked up): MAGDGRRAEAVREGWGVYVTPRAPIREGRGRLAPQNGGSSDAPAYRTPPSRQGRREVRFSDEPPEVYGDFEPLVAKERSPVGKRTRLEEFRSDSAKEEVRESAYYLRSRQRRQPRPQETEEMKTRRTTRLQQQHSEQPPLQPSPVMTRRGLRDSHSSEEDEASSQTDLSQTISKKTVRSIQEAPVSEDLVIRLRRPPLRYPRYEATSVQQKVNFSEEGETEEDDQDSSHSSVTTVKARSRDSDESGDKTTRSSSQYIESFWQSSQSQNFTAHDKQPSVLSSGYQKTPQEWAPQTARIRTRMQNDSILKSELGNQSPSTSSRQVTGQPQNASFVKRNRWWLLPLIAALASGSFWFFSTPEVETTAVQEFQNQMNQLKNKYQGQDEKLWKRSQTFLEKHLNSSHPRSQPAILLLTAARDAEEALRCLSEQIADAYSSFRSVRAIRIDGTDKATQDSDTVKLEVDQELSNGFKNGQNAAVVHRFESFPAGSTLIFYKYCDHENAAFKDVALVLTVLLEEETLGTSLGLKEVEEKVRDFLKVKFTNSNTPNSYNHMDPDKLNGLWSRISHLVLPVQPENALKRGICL
Chain of Epidermal growth factor receptor (Homo sapiens) (P00533 whole entry, looked up): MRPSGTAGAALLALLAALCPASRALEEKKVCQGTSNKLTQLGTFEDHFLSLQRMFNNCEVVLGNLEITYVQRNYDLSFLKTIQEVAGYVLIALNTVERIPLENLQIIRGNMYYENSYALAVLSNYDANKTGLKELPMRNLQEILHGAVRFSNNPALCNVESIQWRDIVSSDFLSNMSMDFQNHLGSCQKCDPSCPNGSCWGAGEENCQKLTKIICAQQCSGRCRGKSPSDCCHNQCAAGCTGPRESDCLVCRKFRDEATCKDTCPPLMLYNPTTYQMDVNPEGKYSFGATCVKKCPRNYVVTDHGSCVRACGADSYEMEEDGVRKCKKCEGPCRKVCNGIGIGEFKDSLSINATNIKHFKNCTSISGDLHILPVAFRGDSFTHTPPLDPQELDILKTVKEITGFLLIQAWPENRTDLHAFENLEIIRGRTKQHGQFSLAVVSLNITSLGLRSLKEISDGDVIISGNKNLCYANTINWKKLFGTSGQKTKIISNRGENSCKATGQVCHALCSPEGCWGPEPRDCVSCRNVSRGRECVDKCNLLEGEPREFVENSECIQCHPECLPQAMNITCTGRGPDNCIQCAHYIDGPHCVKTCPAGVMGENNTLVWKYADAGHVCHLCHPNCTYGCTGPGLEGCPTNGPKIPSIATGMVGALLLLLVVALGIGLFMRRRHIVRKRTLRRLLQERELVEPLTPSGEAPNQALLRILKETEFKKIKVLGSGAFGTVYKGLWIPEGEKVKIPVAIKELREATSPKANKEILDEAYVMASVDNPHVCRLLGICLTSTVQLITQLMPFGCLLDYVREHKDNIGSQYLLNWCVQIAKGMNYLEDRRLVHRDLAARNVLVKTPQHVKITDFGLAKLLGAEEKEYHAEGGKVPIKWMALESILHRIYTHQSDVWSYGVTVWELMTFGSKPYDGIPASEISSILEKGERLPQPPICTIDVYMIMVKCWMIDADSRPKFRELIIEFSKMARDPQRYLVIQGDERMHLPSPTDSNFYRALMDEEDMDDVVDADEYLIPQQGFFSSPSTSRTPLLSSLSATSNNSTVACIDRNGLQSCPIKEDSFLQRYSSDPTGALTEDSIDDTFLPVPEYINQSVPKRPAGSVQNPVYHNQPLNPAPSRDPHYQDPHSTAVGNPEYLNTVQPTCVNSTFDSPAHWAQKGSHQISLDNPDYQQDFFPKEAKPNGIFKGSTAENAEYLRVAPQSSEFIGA
Chain of Follistatin-related protein 3 (Homo sapiens) (O95633 whole entry, looked up): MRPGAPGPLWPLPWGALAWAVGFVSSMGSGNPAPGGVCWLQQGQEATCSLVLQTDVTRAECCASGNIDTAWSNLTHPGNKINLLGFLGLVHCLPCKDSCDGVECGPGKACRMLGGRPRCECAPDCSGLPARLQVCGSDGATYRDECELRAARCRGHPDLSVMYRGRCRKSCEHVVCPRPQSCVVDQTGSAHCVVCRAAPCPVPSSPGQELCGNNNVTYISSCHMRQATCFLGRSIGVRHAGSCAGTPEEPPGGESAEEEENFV

For the compound `CCCCC(=C=CC[C@H](O)c1ccc(OCCO)cc1)C[C@H](O)c1cc(Cl)cc(Cl)c1O`, the composite z-score is 1.06 in assay [1]; -0.0865 in assay [2]; 0.218 in [3]; 1.35 in assay [5]; 0.11 in assay [6]; -0.0609 in [7]. Moreover, the composite z-score in assay [8] was 0.17; in [9] it was 0.193; in assay [10], 0.813; in assay [11], 0.584; in assay [13], 0.0916; in assay [14], 0.0258. For the same compound, the composite z-score in [15] is -0.0211; in assay [16] it was -0.198; in [17], -0.153; in assay [18], 0.452; in assay [19] it was 0.849; in assay [20], 0.779. For the same compound, the results for the z-score in assay [4] and in [12] were -0.321 (inactive) and -1.63, respectively.

On to `COC(=O)C(CC#Cc1ccc2c(c1)[C@]1(C(=O)N2)[C@H](c2ccc(OCCO)cc2)N2[C@H](c3ccccc3)[C@H](c3ccccc3)OC(=O)[C@H]2[C@@H]1C(=O)N1CCN(c2ncccn2)CC1)C(=O)OC`, for which the composite z-score was found to be 1.35 in [1]; 0.841 in assay [2]; 0.782 in [3]; 1.14 in assay [5]; 1.32 in assay [6]; 0.331 in [7]. Moreover, the composite z-score is 1.37 in assay [8]; 0.982 in assay [9]; 0.53 in assay [10]; 0.233 in [11]; 1.28 in assay [13]; 1.48 in assay [14]. Moreover, the composite z-score in assay [15] is 0.43; in assay [16], -0.0286; in assay [17], 0.214; in [18], -0.889; in [19], 1.2; in assay [20], 1.3. Further, the z-score in assay [4] was 0.0768 (inactive); in assay [12] it was -1.49.

Turning to `C=C[C@@H](C)[C@H](O)c1ccc(OCCO)cc1`, the composite z-score in [1] was -0.112; in assay [2], -0.234; in assay [3] it was 0.825; in assay [5] it was -1.57; in assay [6], -1.25; in assay [7] it was -2.14. Further, the composite z-score in assay [8] was -1.71; in [9] it was -1.5; in assay [10], -1.57; in assay [11] it was -0.355; in assay [13] it was -2.31; in assay [14] it was -0.912. The composite z-score was 0.521 in assay [15]; -0.262 in [16]; -0.289 in [17]; -0.446 in assay [18]; -0.73 in assay [19]; -1.16 in assay [20]. Also, the z-score in [4] was -0.474 (inactive); in [12], 0.27.

`CCOC(=O)C1=CCN(S(=O)(=O)c2ccc(C)cc2)C1c1ccccc1` (stereo not given): the composite z-score in [1] is 0.494; in [2] it was 0.129; in assay [3], 0.221; in assay [5] it was 1.19; in assay [6] it was 0.509; in assay [7], 0.204. In addition, the composite z-score in assay [8] is 0.493; in assay [9], 0.22; in [10] it was 0.867; in [11], 0.666; in assay [13], 0.564; in assay [14], -0.263. Moreover, the composite z-score is -0.197 in assay [15]; -0.0346 in assay [16]; 0.0204 in assay [17]; 0.46 in assay [18]; 0.553 in assay [19]; 0.848 in assay [20]. Besides, the z-score was -0.377 (inactive) in [4] and -3.27 in assay [12].

`C=C(/C(=C/C[C@H](OC(=O)c1ccncc1)c1cccc(OCCO)c1)c1cnc2ccccc2c1)C(C)C`: the composite z-score is 0.411 in [1]; -0.0011 in assay [2]; 0.454 in assay [3]; 1.47 in assay [5]; 1.18 in [6]; 0.539 in assay [7]. Moreover, the composite z-score in assay [8] stood at 1.51; in assay [9] it was 0.739; in assay [10], 1.68; in [11], 0.589; in assay [13], 0.67; in assay [14], 0.127. Further, the composite z-score was -0.412 in assay [15]; -0.0236 in [16]; -0.0011 in assay [17]; 0.0215 in assay [18]; 2.85 in assay [19]; 3.56 in [20]. Moreover, the z-score in [4] is -1.46 (inactive); in assay [12], -4.47.
